Article PMC5540273 (PLoS ONE, 2017)

Legend:
Details in all cases: concentration: 1 μM, replicates: in singlicate; n = 1
MEK2 = system: T1, MEK2
T1 construct: gene MAP2K2

MEK3 = system: T2, MEK3
T2 construct: gene MAP2K3

MEK4 = system: T3, MEK4
T3 construct: gene MAP2K4

MEK5 = system: T4, MEK5
T4 construct: gene MAP2K5

MEK6 = system: T5, MEK6
T5 construct: gene MAP2K6

MELK = system: MELK
MERTK = system: MERTK
MET = system: MET
MINK = system: T6, MINK
T6 construct: gene MINK1

MKK7 = system: MKK7
MKNK1 = system: MKNK1
MKNK2 = system: MKNK2
MLCK = system: T7, MLCK
T7 construct: gene MYLK3

MLK1 = system: T8, MLK1
T8 construct: gene MAP3K9

MLK2 = system: MLK2
MLK3 = system: MLK3
MRCKA = system: MRCKA
MRCKB = system: T9, MRCKB
T9 construct: gene CDC42BPB

MST1R = system: MST1R
MST1 = system: T10, MST1
T10 construct: gene STK4
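Note: KINOMEscan kinase panel screen.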

| Structure (SMILES) | %Inh (MEK2) | %Inh (MEK3) | %Inh (MEK4) | %Inh (MEK5) | %Inh (MEK6) | %Inh (MELK) | %Inh (MERTK) | %Inh (MET) | %Inh (MINK) | %Inh (MKK7) | %Inh (MKNK1) | %Inh (MKNK2) | %Inh (MLCK) | %Inh (MLK1) | %Inh (MLK2) | %Inh (MLK3) | %Inh (MRCKA) | %Inh (MRCKB) | %Inh (MST1R) | %Inh (MST1) |
| --- | --- | --- | --- | --- | --- | --- | --- | --- | --- | --- | --- | --- | --- | --- | --- | --- | --- | --- | --- | --- |
| Cc1ccc(NC(=O)Nc2cccc(Cl)c2)cc1-c1ccc(C(=O)Nc2ccncc2)cc1 [GSK1398468] | 0% | 0% | 38% | 11% | 0% | 0% | 0% | 0% | 14% | 30% | 6% | 4% | 0% | 0% | 0% | 0% | 19% | 0% | 34% | 1% |
| COc1ccccc1CNC(=O)c1cc(C(=O)c2ccccc2C)c[nH]1 [GSK364507] | 0% | 0% | 41% | 36% | 0% | 0% | 0% | 0% | 0% | 0% | 5% | 2% | 9% | 0% | 0% | 0% | 40% | 0% | 36% | 0% |
| Fc1cc(Cl)ccc1Nc1ccnc2cc(I)ccc12 [GW551191] | 0% | 0% | 46% | 75% | 0% | 16% | 30% | 8% | 51% | 0% | 0% | 18% | 2% | 0% | 0% | 0% | 16% | 0% | 82% | 0% |
| Cc1cccc(-c2cc(Nc3ccncc3)c3ccccc3n2)n1 [GSK223675] | 0% | 0% | 0% | 0% | 0% | 0% | 4% | 0% | 10% | 5% | 11% | 4% | 0% | 0% | 0% | 0% | 0% | 0% | 33% | 0% |
| COc1ccc(C2=C(Nc3cccc(C(=O)O)c3)C(=O)NC2=O)cc1 [SB-390765] | 15% | 15% | 7% | 40% | 0% | 11% | 11% | 0% | 8% | 8% | 0% | 43% | 27% | 0% | 0% | 27% | 0% | 8% | 24% | 0% |
| Nc1nc(-c2nccs2)c(-c2ccnc3ccccc23)s1 [GW693542] | 0% | 0% | 36% | 45% | 0% | 56% | 22% | 2% | 51% | 0% | 11% | 6% | 0% | 6% | 0% | 0% | 12% | 0% | 33% | 2% |
| COc1cc2ncnc(Nc3ccc4nc(-c5ccccc5)[nH]c4c3)c2cc1OC.Cl [GW282450] | 0% | 3% | 21% | 90% | 0% | 7% | 0% | 0% | 1% | 0% | 2% | 2% | 0% | 0% | 0% | 33% | 14% | 14% | 26% | 0% |
| O=C1NC(=O)C(N2CCc3ccccc32)=C1c1ccccc1Cl [SB-373598] | 0% | 0% | 9% | 8% | 0% | 12% | 27% | 17% | 4% | 20% | 7% | 0% | 18% | 14% | 50% | 46% | 0% | 5% | 7% | 87% |
| O=C(Nc1n[nH]c2nc(-c3nccs3)c(Br)cc12)C1CC1 [SB-742251] | 0% | 0% | 13% | 74% | 0% | 0% | 12% | 0% | 20% | 0% | 59% | 51% | 48% | 0% | 0% | 0% | 3% | 0% | 18% | 3% |
| C[C@@H]1CCCCN1c1cc(-c2ccc3c(N)n[nH]c3c2)nc(N)n1 [GSK2258759] | 0% | 0% | 8% | 7% | 14% | 0% | 11% | 0% | 15% | 0% | 0% | 5% | 0% | 0% | 0% | 0% | 6% | 0% | 28% | 0% |
| COc1ccccc1-c1ccc2c(NC(=O)C3CC3)n[nH]c2n1 [SB-711239] | 0% | 16% | 21% | 0% | 0% | 15% | 2% | 0% | 6% | 7% | 0% | 0% | 14% | 8% | 8% | 8% | 0% | 0% | 16% | 0% |
